# ChEMBL document CHEMBL4888484, “Replenishing the malaria drug discovery pipeline: Screening and hit evaluation of the MMV Hit Generation Library 1 (HGL1) against asexual blood stage Plasmodium falciparum ,using a nano luciferase reporter read-out” (2022)
# Among all 4,800 compounds or so, about 420 (8.8%) showed an effect of 50% or more. Only a selection was taken, and strong results are over-represented in it overall.
# Test system: Plasmodium falciparum
# Test: Confirmatory screen in NF54 nanoGlo assay, in single point, at 2uM, 72h
# Type: functional, Erythrocyte
# Details: timepoint 72 hour
row,Structure (SMILES),% Inhibition [%]
1,CC(C)n1[nH]c(=O)c2c(C3CCCCC3)c3sc(=O)[nH]c3nc21,-3
2,CCOC(=O)COc1cc(N)c(F)cc1Cl,-10
3,O=C(C[C@@H]1C(=O)Nc2nc(N3CCOCC3)[nH]c(=O)c21)Nc1ccc(Cl)cc1,9
4,COc1ccc(S(=O)(=O)Nc2c(C)nc3ncnn3c2O)cc1,-18
5,CC(C)C(=O)N1CC[C@H](CC(=O)NCc2ccncc2)C1,0
6,CNC(=O)c1cnc(C=Cc2cnc(-c3cccnc3)s2)s1,0
7,COC(c1ccc(-c2ccc(OC3CC3)cc2)cc1)C(C)N (stereo not given),-3
8,CN(C)Cc1ccc(O)c(CCc2ccccc2)n1,29
9,COc1cccc(-c2nc(C)c(C(=O)Nc3nc(C(C)C)n[nH]3)s2)c1,74
10,CCOc1cc2c(cc1OC)[C@@H](N)CC2=O,1
11,Cc1cc(C)n(-c2ccc(CN3C(=O)NC4(CCCC4)C3=O)cc2)n1,-4
12,COc1cncc(C(=O)N2CCCc3cc(S(C)(=O)=O)ccc32)n1,9
13,CC(C)(C)c1nc(CNc2ccc(S(=O)(=O)CCO)cc2)no1,-9
14,CCc1n[nH]c(C(=O)N2CC3CCCN3CC2CC)c1Br (stereo not given),7
15,Cc1cn([C@H]2C[C@@H](OC(=O)c3ccccc3)[C@@H](CO)O2)c(=O)[nH]c1=O,-6
16,CCn1nccc1C(=O)NC1CCN(c2nnc3ccc(Cl)cn23)CC1,0
17,N#Cc1ccc(CNc2ccccc2OCC(F)F)o1,-10
18,N#Cc1ccc(NCCc2ccc(O)cc2)cn1,-9
19,CCN(CC)CCCNC(=O)[C@H]1CCCN(c2nc3ccccc3n(Cc3ccccc3)c2=O)C1,0
20,Cc1ccc(S(=O)(=O)N2CC[C@H](CC(=O)NCc3ccccc3)C2)cc1C,-16
21,O=C(Cn1cccc1-c1nc(-c2ccc(F)c(Br)c2)no1)N1CCc2ccccc2C1,1
22,C[C@H]1CCN(c2nc(-c3ccccn3)nc3c2CCC3)C1,91
23,Cc1ccccc1[C@H]1CCN(c2ccc(NC(=O)c3ccc(Cl)cc3)c(C(=O)O)c2)C1,-11
24,CCOc1ccc(NC(=O)Cn2cnc3c(-c4cccc(OC)c4)cn(C)c3c2=O)cc1,-1
25,Cc1cc(C)c(NC(=O)c2nnn(CC(=O)NCc3ccc(F)cc3)c2C)c(C)c1,-9

row,Structure (SMILES),% Inhibition [%]
1,Cn1c(-c2ccc(Br)cc2)c[n+](CC(=O)c2ccc(Br)cc2)c1N,-8
2,O=C(Nc1[nH]c(=O)ncc1F)c1coc(-c2ccccc2)n1,80
3,N#Cc1nc(NC(=O)c2cc3c(s2)CCOC3)[nH]c1C#N,3
4,Nc1nc(C2CC(N)C2)cc(N2CCC(Oc3ccccc3Cl)CC2)n1 (stereo not given),51
5,CC1(C)Oc2ccc(S(=O)(=O)NC3CCCCC3)cc2NC1=O,-8
6,O=C(Nc1cccc2cccnc12)c1cncc(Br)c1,-12
7,Cc1cc(=O)n2ncc(C(=O)NCc3cc(F)cc(F)c3)c2[nH]1,-13
8,CCOc1ccc(-[n+]2cc(-c3ccccc3)n3c2CCC3)cc1,80
9,O=c1[nH]c2ccccc2c(NCc2ccccc2)c1N1CCN(c2ccccc2)CC1,5
10,c1nc2nc[nH]c(NC3CCCCC3)c-2n1,10
11,Cc1ccc(-c2nn[nH]n2)cc1-n1cccn1,-2
12,COCc1nsc(N2CCC(c3ccccc3)CC2C)n1 (stereo not given),1
13,CC(C)[C@@H]1CC[C@H](C)C[C@H]1OC(=O)Cn1cc(-c2ccc(Cl)cc2)[n+]2c1CCC2,84
14,CC(C)C1(CNC(=O)C(=O)c2cc(S(N)(=O)=O)cn2C)CC1,-3
15,COc1ccc(-c2nc(N)s[n+]2-c2ccccc2)cc1,-2
16,COc1ccc(NC(=O)CN2N=C(C(=O)Nc3ccccc3)CCC2=O)cc1,-15
17,CCc1cc(C(=O)N2CCCCCC2)c2c(C3CC3)nn(-c3ccc(F)cc3)c2n1,0
18,O=C(NC(c1ccccc1)c1ccccc1)C1=COCCO1,-9
19,COC(=O)[C@]1(C)CN(C(=O)NCc2cc(C#N)ccc2F)C[C@H]1C,7
20,COc1ccc(C(=O)Cn2nc(C)cc2C)cc1,-4
21,CCCn1c(C)nnc1COC(=O)c1ncoc1C,-5
22,O=C1C2C3C=CC(C3=C(c3ccccc3)c3ccccc3)C2C(=O)N1CCO (stereo not given),-5
23,C[N+]12CCCCC1C(OC(=O)C1(c3ccccc3)CCCC1)CCC2 (stereo not given),96
24,Cc1cc(C)nc(-n2nc(-c3ccc(Cl)cc3)c3c2NC(=O)C[C@@H]3c2ccc3c(c2)OCO3)n1,-7
25,O=C(CNC(=O)c1ccc(C(F)(F)F)cc1)Nc1cnc2c(c1)COCC2,-1

row,Structure (SMILES),% Inhibition [%]
1,CC(=O)Nc1ccc(NC(=O)CCC(C)C)cc1,-9
2,c1ccc(C[C@]2(c3ccccc3)CCNC2)cc1,1
3,Cc1ccc(Cl)c2ccc(NC(=O)CCNC(N)=O)nc12,0
4,O=C(c1sc2ccccc2c1Cl)n1nnc2ccccc21,-8
5,CCOCCCNC/C=C/c1ccccc1,-5
6,Cn1cc(-c2noc(Cc3c(F)cccc3Cl)n2)ccc1=O,-1
7,CCS(=O)(=O)Nc1cc2c(C(C)=O)c(C)oc2cc1C,4
8,O=C(Nc1ccc(OC(F)F)cc1)c1cc(C2CC2)nc2c1c(C1CC1)nn2-c1ccccc1,-7
9,Cc1oc(-c2ccn[nH]2)cc1S(=O)(=O)Nc1ccc(F)c(Cl)c1,40
10,Cc1ccc(CNCCC2=CCCCC2)cc1,-2
11,COc1ccc(CNC(=O)c2ccc(Cl)c(-n3c(C)nc4cccnc43)c2)c(OC)c1,2
12,CC(C)[C@H](OC(=O)n1ccnc1)C(=O)OC(C)(C)C,-10
13,CCc1n[nH]c(=O)c(C(=O)Nc2cnc3[nH]nc(C)c3c2)c1CC,-1
14,COc1ccc(N2CCN(C(=O)c3ccc(F)cc3)[C@@H](C)C2=O)cc1,5
15,Cc1ccccc1NC(=O)N1CCN(C(=O)c2nonc2N)CC1,-7
16,c1ccc(-c2noc(-c3ccc(NC4CCCCC4)nn3)n2)cc1,55
17,Cc1cccc(CN2C(=O)[C@@H]3CCCN3c3ccc(C#N)cc32)c1,0
18,Cc1cc(Cn2cc(C(c3ccccc3)c3ccccc3)nn2)no1,-3
19,O=C(Cn1ccnc1)N1CCCCCC1CC(O)c1ccccc1 (stereo not given),0
20,N#CC1CCC(Nc2cnn(-c3ccncc3)c2)CC1 (stereo not given),5
21,CC(C)CC[C@@H](CCNC1CCN(C)CC1)c1ccc(Cl)cc1,80
22,Cc1ccc(S(=O)(=O)Nc2c(S(=O)(=O)c3ccc(C)cc3)c3nc4ccccc4nc3n2CCC(C)C)cc1,98
23,COc1cc(=O)[nH]cc1Br,-3
24,COc1ccc(CN(Cc2ccncc2)CC2CCN(C3CCN(C)CC3)CC2)c(F)c1,85
25,CCOC(=O)C1CCC(CN(Cc2ccc(OC)cc2)S(=O)(=O)c2cc(C(=O)Nc3ccc(OCC)cc3)ccc2F)CC1 (stereo not given),50

row,Structure (SMILES),% Inhibition [%]
1,CNC(=O)CNC(=O)c1cccc(Cl)c1,-1
2,Cn1cc(C(=O)NCC2CCN(S(=O)(=O)c3cccs3)CC2)cn1,-2
3,CC(C)(C)c1nc(Cn2c3c(sc2=O)CCCC3)no1,1
4,Cc1nc2ccccc2n1CC1CCCN1C(=O)C1CCc2cccnc21 (stereo not given),-7
5,COc1cc(NC(=O)c2ccccc2Cl)cc(S(=O)(=O)c2ccc(Cl)cc2)c1,-15
6,Cc1nn(CCc2nnc(-c3ccc4c(c3)OCO4)o2)c(C)c1Cl,-3
7,CC1(C)C(=O)NCCN1C(=O)c1cccc2ccccc12,5
8,COc1ccc(NC(=O)[C@@H]2COCC(=O)N2Cc2ccc(C)cc2)cc1,1
9,OCCNCc1c(Cl)cccc1Cl,-1
10,CC(C)c1cc(=O)[nH]c(-n2nc(C3CC3)cc2NC(=O)COc2ccc3ccccc3c2)n1,70
11,Cc1cccc(Nc2nc(-c3cnc(N4CCN(C)CC4)nc3C)cc(=O)[nH]2)c1,-7
12,Cc1c(CCNC(=O)NCC2CC23CCc2ccccc23)cnn1C (stereo not given),-4
13,CCOC(=O)n1c(=O)[nH]c2ccc(Br)cc21,-10
14,CCOC(=O)c1cn(CC)c2cc(NC3CCCCC3)c(F)cc2c1=O,78
15,Cc1cc(-c2csc(CN3C(=O)CNC3=O)n2)cc(C)c1F,-4
16,CC(C)[C@H](Nc1ccc2nccnc2n1)c1nnc2n1CCC2,-8
17,Cc1cc2nc(C(=O)NC3CCN(Cc4ccccc4)CC3)c(=O)n(C)c2cc1C,-8
18,CC1CC(C)CC2(C1)NC(=O)N(CCC1OCCO1)C2=O (stereo not given),-1
19,O=C(CCn1nc(-c2cccc(Cl)c2)ccc1=O)NCc1ccc(F)cc1F,-2
20,CCC(C)(C)c1ccc(OCC(=O)Nc2cccc(C(=O)CC(=O)Nc3ccc(Oc4ccccc4)cc3)c2)c(C(C)(C)CC)c1,-4
21,Cc1ccccc1C(=O)N(Cc1cccc(F)c1)c1ccc(CC(=O)NCCN2CCCCC2)cc1,44
22,CN(C)c1ccc(-c2nc([C@H]3CCOC3)cs2)cc1,6
23,O=C(c1ccccc1F)N(Cc1nccn1Cc1ccccc1F)CC1CC1,20
24,O=S(=O)(c1ccccc1)N1CCN(S(=O)(=O)c2ccc(Cl)cc2)C1,2
25,O=C(NC1CCN(Cc2ccccc2)CC1)c1cncc(O)c1,-10
